Neddylation inh: inhibitors of cullin neddylation, primary screen, biochemical, TR-FRET, uHTS, NAE and Ubc12. 360,000 tested, 0.58% active. calls only at 25 µM; in the data active means inhibition above about 36%
proKLK7 act: proKLK7 zymogen activators, primary screen, biochemical, fluorescence intensity | Kallikrein-7 (Homo sapiens), P49862 | purified proKLK7, EDANS-DABCYL substrate fluorescence; 100% is mature enzyme control, 0% vehicle | activation, % at 7 µM | 370,000 tested, 0.9% active;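 active means activation above the mean of all tested compounds plus 3 SD, computed per campaign excluding outliers beyond control limits, cut at about 13% in these data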
Target sequence (P49862 whole entry, looked up): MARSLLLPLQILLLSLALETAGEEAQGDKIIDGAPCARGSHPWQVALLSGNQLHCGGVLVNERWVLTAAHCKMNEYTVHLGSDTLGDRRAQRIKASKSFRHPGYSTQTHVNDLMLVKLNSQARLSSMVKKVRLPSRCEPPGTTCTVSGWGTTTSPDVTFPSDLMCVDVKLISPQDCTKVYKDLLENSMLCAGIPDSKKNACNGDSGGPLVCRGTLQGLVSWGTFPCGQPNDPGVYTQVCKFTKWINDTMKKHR
FAS-TE inh: FAS thioesterase domain inhibitors, primary screen, biochemical, fluorescence intensity, uHTS; Fatty acid synthase (Homo sapiens), P49327; recombinant FAS-TE, OMFH fluorogenic substrate, fluorescence endpoint; inhibition, % at 15 µM; 360,000 tested, 0.67% active;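 active means compounds whose normalised, plate-corrected inhibition of enzyme fluorescence in the single-dose primary screen is 50% or more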
PfGluPho inh: PfG6PD enzyme inhibitors, primary screen, biochemical, fluorescence intensity, uHTS | PfGluPho enzyme, NADPH resazurin-diaphorase fluorescence | inhibition, % at 20 µM | 350,000 tested, 0.78% active | AID 504690, 2011;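 active means inhibition reaching at least a set limit at 20 µM in the primary screen, cut at about 59% in these data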
proKLK7 act conf: proKLK7 zymogen activators, confirmation, biochemical, fluorescence intensity, triplicate. activation, % at 7 µM. 3,200 tested, 68% active. shares compounds with proKLK7 act. AID 686949, 2013. purified proKLK7, EDANS-DABCYL substrate fluorescence; scaled: vehicle 0, mature enzyme 100;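 active means activation, as change over the incubation, above the mean of all tested compounds plus 3 SD, cut at about 13% in these data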
EDANS interfere: EDANS-DABCYL substrate optical interference, artefact control for kallikrein-7 zymogen activator project, biochemical, fluorescence intensity, high throughput; shares compounds with proKLK7 act; no enzyme, 4 h; solvent 0%, active enzyme control 100%; activation, % at 7 µM; 3,200 tested, 80% active;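 active means activation above the all-compound mean plus 3 SD, ignoring values outside control-based bounds, cut at about 4.8% in these data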;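 further: value is the 4 h activation minus the activation read at time zero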
EDANS interf: optically interferes with EDANS-DABCYL fluorescence, kallikrein-7 activator counter-screen; AID 720493; 250 tested, 20% active; EDANS-DABCYL peptide fluorescence interference, no enzyme; EC50, µM; shares compounds with proKLK7 act;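 active means compounds that raise the fluorescence signal in this interference counterscreen, with EC50 at or below 10 µM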;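 further: intact quenched peptide substrate alone read at 355 nm excitation and 520 nm emission; signal is fluorescence gain from T0 to T4 after four hours at room temperature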
Hits are given with their value; - = inactive; . = not tested or not shown; + = active, no number. Hits are enriched below; roughly 2.7% of the tested compounds scored in any of these assays.

SMILES | Neddylation inh | proKLK7 act | FAS-TE inh | PfGluPho inh | proKLK7 act conf | EDANS interfere | others
O=C(CN1C(=O)c2ccccc2C1=O)N1CCOCC1 | - | - | - | - | . | .
CCN(CC)S(=O)(=O)c1cccc2cc(C(=O)O)c(O)cc12 | . | 22.4 | - | - | 73.6 | 73.0
Cc1ccc(C(=O)NC(=S)NNC(=O)c2ccccc2)cc1 | - | - | - | - | . | .
CCC(C)C(NS(=O)(=O)c1ccc(C)cc1)C(=O)Oc1ccc2c3c(c(=O)oc2c1)CCC3 (stereo unspecified) | . | 21 | - | - | 43 | 37 | EDANS interf=-
Cc1cc(C)c2c(n1)nn1c(NCCN3CCOCC3)cc(C)nc21 | . | 33 | - | - | 40 | 32 | EDANS interf=-
CCCN(CC1CC1)c1nc(C)nc2c1nnn2Cc1ccccc1 | . | - | . | . | . | .
CCOc1cc2c(C#N)c(N3CCNCC3)nc(N)c2c(N)n1 | - | 69 | - | - | 67 | 64
COCCCNC(=O)C(C#N)c1nc2ccccc2nc1N1CCCC1 (stereo unspecified) | . | - | - | - | . | .
COC(=O)Cc1nnn2c1[C@H](C)[C@H](c1cccc(OC)c1OC)OCC2 | . | - | . | . | . | .
CN1C(=S)SC(/[N+]([O-])=C/c2ccc(Cl)cc2)C1(C)C (stereo unspecified) | - | - | - | - | . | .
COc1ccccc1-c1coc2c(CN3CCOCC3)c(O)ccc2c1=O | . | 159 | - | - | 66 | 58
Cc1[nH]c2ccccc2c1/C=N/NC(N)=S | - | - | - | - | . | .
COC(=O)c1ccc(N2C(c3cc(OC)cc(OC)c3)=Cc3ccc(-c4cccnc4)cc3C2CC(=O)C2CC2)cc1 (stereo unspecified) | . | 61.7 | - | . | 28.5 | - | EDANS interf=-
COc1ccc(-c2ccc3nnc(SCC(=O)N4CCCC4)n3n2)cc1 | + | 15.2 | - | - | 17.2 | 12.7 | EDANS interf=-
O=C(c1cc(Cl)cc(Cl)c1)N1CC[C@H]2[C@H](CCCN2Cc2ccc(F)cc2)C1 | . | - | . | . | . | .
Cc1ccc(NS(=O)(=O)c2cc([N+](=O)[O-])ccc2NNC(=S)Nc2cc(C)ccc2C)c(C)c1 | - | - | - | - | . | .
O=S(=O)(Nc1cccc(-c2cn3cccnc3n2)c1)c1ccc(F)cc1 | . | 58 | - | - | 14 | 14
COc1ccc(OC)c(/C=C/C(=O)OCC(=O)NCc2ccco2)c1 | + | 22.9 | - | - | 17.2 | 13.5 | EDANS interf=-
O=C(COc1cc(F)ccc1[N+](=O)[O-])N1N=C(c2cccs2)CC1c1ccco1 (stereo unspecified) | - | - | - | - | . | .
N#Cc1c(C(F)(F)F)cc(=O)n2c1[nH]c1ccccc12 | . | 51.9 | - | - | 64.1 | 66.4
CCCn1c(-c2ccc[nH]c2=O)nc2cc(C)c(C)cc21 | . | 18.4 | - | - | 38.1 | 40.5
CCN(CC)S(=O)(=O)c1cccc(C(=O)N/N=C/c2ccc(N3CCOCC3)cc2)c1 | - | - | - | - | . | .
O=C(Nc1ccc(F)cc1)Nc1c(-c2ccc(F)cc2)nc2ncccn12 | . | 15 | . | . | - | 5.1
COc1cccc(C(=O)Nc2nnc(-c3ccccc3)s2)c1OC | - | - | - | - | . | .
O=S(=O)(c1ccccc1)N1CCN(S(=O)(=O)c2ccc(F)cc2)CC1 | - | - | - | - | . | .
SMILES | Neddylation inh | proKLK7 act | FAS-TE inh | PfGluPho inh | proKLK7 act conf | EDANS interfere | others
CCOC(=O)Nc1ccc2c(COC(=O)CNS(=O)(=O)c3ccc(NC(C)=O)cc3)cc(=O)oc2c1 | - | 98.1 | - | - | 126.5 | 106.1
S=c1[nH]nc(-c2n[nH]c3c2CCC3)n1N=Cc1ccco1 | . | - | . | . | . | .
NC(=O)N/N=C/c1ccccc1OC(=O)c1cc2ccccc2oc1=O | - | 79 | - | - | 259 | 259
Cc1cc(C)c2cc(C(=O)Nc3ccc(C)c(F)c3)[nH]c2c1 | - | - | - | - | . | .
CCOc1cc2c3c(c1)C(C)=CC(C)(C)N3C(=O)C2=O | - | - | - | - | . | .
CCOC(=O)[C@]12CCCCC/C=C\1N(Cc1ccc(OC)cc1)C(=O)[C@H]2CC(=O)NCCCOC | . | - | . | . | . | .
